Most compounds without a hit are left out; they make up all but 3.8% or so of the library.
KCNH2 WT inh – inhibitors of human wildtype KCNH2 potassium channel; Q12809; 0.37% of 340,000 active; U2OS, BacMam KCNH2, thallium flux FluxOr; stronger effect = lower value; activity change, % at 1.84 µM;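 active = maximum activity change below -70%; inconclusive = maximum activity change between -70% and -50%; inactive = maximum activity change above -50%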; note: % is set by controls: 0 for no effect and ±100 for the full control effect
Target sequence (Q12809 whole entry, looked up): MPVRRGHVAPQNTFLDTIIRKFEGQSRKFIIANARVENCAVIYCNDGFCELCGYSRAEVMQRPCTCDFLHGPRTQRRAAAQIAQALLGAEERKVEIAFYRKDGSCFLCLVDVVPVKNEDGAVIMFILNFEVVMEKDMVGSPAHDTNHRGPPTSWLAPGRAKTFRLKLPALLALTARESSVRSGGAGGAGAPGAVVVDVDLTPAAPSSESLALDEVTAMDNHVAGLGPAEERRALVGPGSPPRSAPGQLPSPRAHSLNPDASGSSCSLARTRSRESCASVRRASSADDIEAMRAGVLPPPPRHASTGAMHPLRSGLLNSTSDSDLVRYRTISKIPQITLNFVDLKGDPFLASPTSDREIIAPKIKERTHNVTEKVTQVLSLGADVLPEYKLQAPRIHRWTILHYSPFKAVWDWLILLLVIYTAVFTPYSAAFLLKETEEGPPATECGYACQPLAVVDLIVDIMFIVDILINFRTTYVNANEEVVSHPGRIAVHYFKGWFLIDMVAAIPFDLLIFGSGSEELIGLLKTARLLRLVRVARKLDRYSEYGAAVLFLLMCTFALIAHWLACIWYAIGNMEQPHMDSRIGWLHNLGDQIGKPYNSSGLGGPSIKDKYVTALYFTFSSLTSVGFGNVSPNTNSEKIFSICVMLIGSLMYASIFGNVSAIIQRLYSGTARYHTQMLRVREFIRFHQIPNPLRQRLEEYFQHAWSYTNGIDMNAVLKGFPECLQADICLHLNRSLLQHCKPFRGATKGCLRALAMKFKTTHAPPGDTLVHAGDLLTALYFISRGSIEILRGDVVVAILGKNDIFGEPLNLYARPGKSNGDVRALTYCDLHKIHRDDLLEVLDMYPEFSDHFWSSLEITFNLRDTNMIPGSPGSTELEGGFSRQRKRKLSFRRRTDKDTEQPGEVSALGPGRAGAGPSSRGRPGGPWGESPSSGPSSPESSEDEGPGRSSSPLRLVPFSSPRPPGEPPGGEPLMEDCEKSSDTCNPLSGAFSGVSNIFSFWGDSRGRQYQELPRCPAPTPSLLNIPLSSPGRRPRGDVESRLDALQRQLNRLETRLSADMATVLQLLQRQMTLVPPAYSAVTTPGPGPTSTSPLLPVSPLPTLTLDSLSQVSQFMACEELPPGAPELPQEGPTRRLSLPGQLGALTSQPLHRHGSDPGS
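U2OS cells transduced with wild-type KCNH2 virus are loaded with FluxOr dye for 45 min, and thallium flux is measured in kinetic reads before and after stimulation buffer. Rate constants are normalized to DMSO controls.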
VDR inh – blocks the human vitamin D receptor | Potency, µM, without a hit: max response, negative = inhibition, hits mostly inhibitors | 0.93% of 400,000 active | VDR-SRC2-3 peptide fluorescence polarization, 2 h | AID 504847; note: potency is the fitted concentration of half-maximal effect; % is set by controls: 0 for no effect and ±100 for the full control effect
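After 23 nl compound addition and a short centrifugation, plates sat for 2 hours at ambient temperature; polarization of fluorescence then indicated loss of VDR binding to peptide SRC2-3.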
CBFb RUNX1 block – blocks binding between human CBF-beta and RUNX1; Q01196+Q13951; AlphaScreen CBFb-His/RUNX1-biotin binding, biochemical; Potency, µM (titrated, usually from 59.8 µM), without a hit: at the highest dose activity, negative = inhibition, actives largely listed as inhibitors; 230,000 tested, under 10 active; AID 1477; note: % of control where 0% means no effect
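Proteins preincubated together for 20 min at RT before compound addition; 15 min later, nickel and streptavidin beads were added and left 90 min prior to AlphaScreen measurement.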
KCNH2 3.1 inh – blocks the human KCNH2 3.1 channel isoform; U2OS KCNH2 3.1, thallium flux FluxOr; stronger effect = lower value; activity change, % (tested at about 1.8 µM); 0.95% of 340,000 active;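 active = maximum activity change below -70%; inconclusive = maximum activity change from -70% to -50%; inactive = maximum activity change above -50%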;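 note: thallium influx rate constant from kinetic fluorescence after stimulation buffer; % is set by controls: 0 for no effect and ±100 for the full control effect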
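Thallium flux via FluxOr fluorescence (Red40 quencher, 45 min loading) in U2OS cells virally expressing the KCNH2 3.1 isoform (1.77 x 10^8 /mL virus, overnight at 37 C). Rate constants from 2-min kinetic reads post-stimulation, normalised to positive and negative controls.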
MBNL1-CUG inh – MBNL1-poly(CUG) RNA binding inhibition; TR-FRET MBNL1-His/biotin-(CUG)12 binding, 665/545 ratio; Potency, µM (top dose mostly 57.5 µM), inactives show top-dose activity change, negative = inhibition, actives largely listed as inhibitors; 0.036% of 280,000 active; active = well fitted inhibition curve with a large enough effect in the signal ratio, with a control signal flat, not every such curve was filed as active; inconclusive = small, poorly fitted or top-dose-only effect, or effect the other way, or a change in a side signal; inactive = no such curve, though single readings can be large or run the other way; the % refers to the signal ratio; note: potency is the fitted concentration of half-maximal effect; % is set by controls: 0 for no effect and ±100 for the full control effect
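Inhibition of protein-RNA binding appears as loss of TR-FRET between terbium anti-His antibody on MBNL1-His and streptavidin-XL665 on biotin-(CUG)12. Activity is normalized to buffer-only and uninhibited-complex controls.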
PLK1 PBD inh – blocks phosphopeptide binding to human PLK1 polo-box domain. Potency, µM, for the others: max response, negative = inhibition, usual class: inhibitors. Plk1 PBD binding of FITC phosphopeptide, fluorescence polarization. P53350. 2.8% of 360,000 active; note: potency is the fitted concentration of half-maximal effect; series mostly up to about 57 µM; % is set by controls: 0 for no effect and ±100 for the full control effect; nearly all actives have a fitted effect of over 65% in size
* = called active by the depositor. Unless noted, calls come from the whole dose curve; as a rule, active = well fitted curve in the direction sought with a large enough effect; inconclusive = small, poorly fitted or top-dose-only effect, or another doubt; inactive = no such curve, though single readings can be large; an effect the other way counts as inactive or inconclusive.

Screening COC(=O)c1sccc1NC(=O)c1c(-c2ccccc2)noc1C returned KCNH2 WT inh 0, VDR inh -3%, CBFb RUNX1 block -2%, KCNH2 3.1 inh -74*, MBNL1-CUG inh 8% and PLK1 PBD inh -3%.
Screening Nc1nonc1-n1nnc(C(=O)N/N=C/c2cccc(Cl)c2)c1CN1CCCC1 returned KCNH2 WT inh 28, VDR inh -20%, KCNH2 3.1 inh -14 and PLK1 PBD inh 30µM*.
CCSc1ccccc1C(=O)N1CCN(c2nc3ccccc3s2)CC1 was read as VDR inh 7%.
For CC1CC=CC2C1C(=O)N(Cc1ccccc1)C2c1ccc2ccccc2c1Br (stereo unspecified) the results were VDR inh -19% and CBFb RUNX1 block 20%.
Screening Nc1ccccc1Nc1c(F)c(F)nc(F)c1Cl returned KCNH2 WT inh 2, VDR inh 5%, KCNH2 3.1 inh -72*, MBNL1-CUG inh -5% and PLK1 PBD inh -2%.
CC1=CC(C)(C)Nc2ccc(OC(=O)c3ccco3)cc21 was read as KCNH2 WT inh 24, VDR inh -10%, CBFb RUNX1 block -5%, KCNH2 3.1 inh 1, MBNL1-CUG inh -2% and PLK1 PBD inh -8%.
`Cc1cc2ccccc2nc1SCC(=O)NC1CCCCC1` gave KCNH2 WT inh 0, VDR inh -3%, CBFb RUNX1 block -2%, KCNH2 3.1 inh 12, MBNL1-CUG inh 0% and PLK1 PBD inh 2%.
COc1ccc(S(=O)(=O)Nc2ccc3c(c2)CCC3)cc1 was read as KCNH2 WT inh 4, VDR inh 45µM*, CBFb RUNX1 block -1%, KCNH2 3.1 inh 8, MBNL1-CUG inh -1% and PLK1 PBD inh 3.8µM*.
For CC(=O)Nc1ccc(NC(=O)c2cc3sccc3n2Cc2ccc(Cl)cc2)cc1 the results were VDR inh -20%.
For COc1ccccc1CNC(=O)c1c2c(nc3ccccc13)C(=O)N(C1CCCCC1)C2 the results were VDR inh 8%.
`CCOc1ccc(N(CC)C(=O)c2nn(-c3ccc(OC)cc3)c(=O)c3c2c2ccccc2n3C)cc1` gave KCNH2 WT inh -4, VDR inh -7%, CBFb RUNX1 block 8%, KCNH2 3.1 inh -37, MBNL1-CUG inh 4% and PLK1 PBD inh 27µM*.
O=S(=O)(Nc1nc2ccccc2nc1N1CCc2ccccc2C1)c1ccc(Cl)cc1 was read as KCNH2 WT inh 9, VDR inh -12%, CBFb RUNX1 block -14%, KCNH2 3.1 inh 13 and PLK1 PBD inh 21µM*.
For Fc1ccc(NC(=S)NCc2ccccc2)cc1 the results were KCNH2 WT inh -1, VDR inh -3%, KCNH2 3.1 inh -7, MBNL1-CUG inh 4% and PLK1 PBD inh -11%.
For CCCC(=O)Oc1c(Sc2ccc(C)cc2)c(C)nn1-c1ccccc1 the results were VDR inh 18µM*.
`CCOC(=O)c1nc(NCc2ccccc2)sc1C` gave KCNH2 WT inh -4, VDR inh 71µM*, KCNH2 3.1 inh 5, MBNL1-CUG inh inconclusive and PLK1 PBD inh 6.7µM*.
For CSc1ccc(CCNC(=O)C(C)n2nc(C)c3sc4ccccc4c3c2=O)cc1 (stereo unspecified) the results were VDR inh 9%.
